Screening results deposited in PubChem by National Center for Advancing Translational Sciences (NCATS).
The list is not random: actives were taken first. Their share in the collection is about 6.1%.
D1 potentiator: enhances dopamine response at the human D1 receptor; P21728; HEK293 TREx D1 cells, calcium flux, dopamine EC20 potentiation; potentiation, % at 10 µM; 360,000 compounds, 0.036% hits; AID 504651; in the data active = potentiation above about 30%; note: 0% is about no effect
D1 antagonist: blocks dopamine activation of the human D1 receptor | 360,000 compounds, 3.2% hits | activity change, negative = inhibition, % at 10 µM | HEK293 TREx D1 cells, calcium flux, dopamine EC80; active compounds read low | P21728; in the data active = activity change below about -30%; note: % is set by controls: 0 for no effect and ±100 for the full control effect
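Tetracycline-induced HEK293 T-REx cells with force-coupled D1 receptor were loaded with a no-wash calcium dye. Compound was added after a 10 s baseline and read kinetically for 180 s; EC80 dopamine was then added and calcium flux followed another 180 s.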
D1 agonist: human D1 receptor agonism; HEK293 T-REx D1 cells, calcium flux, agonist mode; P21728; activation, % at 2 µM; 360,000 compounds, 1% hits; in the data active = activation above about 30%; note: 0% is about no effect
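Inducible HEK293 T-REx D1 cells, force-coupled to calcium signalling, were plated at 4000 cells/well with tetracycline and held overnight at 30 C. After no-wash calcium dye loading, compound-evoked calcium rise over 180 s flagged agonists.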
D3 antag: blocks the human D3 dopamine receptor. max response, negative = inhibition, %. D3R cells, DiscoveRx beta-arrestin luminescence, antagonist mode; active compounds read low. P35462. 360,000 compounds, 2.5% hits; in the data active = max response below about -50%; inconclusive = no clear call, values can overlap the other calls; note: % is set by controls: 0 for no effect and ±100 for the full control effect
Target sequence (P35462 whole entry, looked up): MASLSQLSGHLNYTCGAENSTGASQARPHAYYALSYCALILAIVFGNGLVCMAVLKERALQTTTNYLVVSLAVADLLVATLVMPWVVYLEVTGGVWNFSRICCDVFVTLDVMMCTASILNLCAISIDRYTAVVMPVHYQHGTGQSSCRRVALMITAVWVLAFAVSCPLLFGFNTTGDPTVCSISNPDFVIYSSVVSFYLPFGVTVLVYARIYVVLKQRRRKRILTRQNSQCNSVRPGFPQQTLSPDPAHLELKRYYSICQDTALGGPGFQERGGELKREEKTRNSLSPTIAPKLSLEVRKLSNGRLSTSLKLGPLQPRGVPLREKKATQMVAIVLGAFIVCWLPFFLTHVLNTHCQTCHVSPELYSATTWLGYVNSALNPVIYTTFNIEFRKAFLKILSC
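Cells plated overnight at 1500 cells/well, then exposed to library compounds with dopamine controls for 90 minutes at 37 degrees C. DiscoveRx reagent added for 30–60 minutes at room temperature; luminescence read, quantitative HTS format.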
DRD3 agonist: D3 dopamine receptor (human) agonism | P35462 | D3R DiscoveRx beta-arrestin cells, luminescence, 90 min | 410,000 compounds, 0.58% hits | max activation, %; in the data active = max activation above about 30%; note: 0% is about no effect
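Agonist-mode cell screen: cells plated at 1500/well and incubated overnight at 37 °C, then exposed to library compounds for 90 min at 37 °C. Detection reagent was added for 30–60 min at room temperature, and luminescence was read.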
Active calls of the source: *; ? = inconclusive; nt = not tested or not shown.

SMILES	D1 potentiator	D1 antagonist	D1 agonist	D3 antag	DRD3 agonist
Cn1cccc1/C=N/n1c(-c2ccc(Cl)cc2Cl)n[nH]c1=S	-2	3	44*	-3	-10
C[n+]1c2cc(N)ccc2cc2ccc(N)cc21 (tested in a mixture with another compound)	nt	nt	nt	nt	13
CCc1ccc(NC(=O)C(CC)n2c(=O)c(C(F)(F)F)nc3ccccc32)cc1 (configuration not stated)	-2	16	2	nt	7
CC(C)Oc1cccc(C(=O)NC(=S)Nc2ccc(Cl)c(C(=O)O)c2)c1	5	-6	0	-88*	-1
Cc1c(C(=O)NC2CCS(=O)(=O)C2)oc2ccccc12 (configuration not stated)	-13	2	4	-4	47*
CCc1ccc(NC(=O)CN(c2cccc(C)c2)S(C)(=O)=O)cc1	1	1	1	8	34*
CCc1ccccc1NC(=O)C1CCN(C2=NS(=O)(=O)C(c3ccc(C)c(C)c3)=C2C)CC1	-7	7	5	nt	6
O=C[C@H](O)[C@@H](O)[C@@H](O)[C@H](O)CO	nt	nt	nt	nt	-19
Cc1ccc(C(C)C)c(OCC(=O)Nc2cc(-c3nc4ccccc4[nH]3)ccc2C)c1	-4	-6	9	nt	2
S=C(NCC1CCCO1)Nc1ccc(Nc2ccccc2)cc1 (configuration not stated)	-8	-34*	12	-17	-2
COc1ccc(N2CCN(CCCNC(=O)c3ccc(CS(=O)(=O)c4ccc(OC)cc4)o3)CC2)cc1	-3	-18	5	-11	18
COc1cccc(OC)c1OCCCCN1CCCCC1	2	-5	6	-14	-17
CC(=O)c1sc(N/N=C/c2cccc(O)c2)nc1C	-2	8	-1	-18	-7
C=Cc1ccc(Cn2c(=O)n(-c3cccc(Cl)c3)c(=O)c3c4c(sc32)CN(C(C)=O)CC4)cc1	-6	10	4	nt	3
N#Cc1c(C(F)(F)F)cc(-c2ccc(Cl)c(Cl)c2)nc1SCCN1CCOCC1	-8	-5	4	-2	-4
CCn1c(CSc2nc3ccccc3s2)n[nH]c1=S	4	-1	6	-53*	-1
COc1ccc(-n2c(=O)[nH]cc(C(=O)N3CCCc4ccccc43)c2=O)cc1	-3	-31*	2	8	-6
CC1CCN(C(=O)c2cc3c(=O)n(C)c4ccccc4c3s2)CC1	-2	-31*	2	nt	-10
O=C(CSc1nc2ccsc2c(=O)n1Cc1ccccc1Cl)NCc1ccc(F)cc1	0	4	8	nt	2
Cc1ccc(Cl)cc1-c1cc(C(=O)NCc2cccc(Cl)c2)[nH]n1	nt	nt	nt	?	-15
COc1ccc(NS(=O)(=O)c2ccc(S(=O)(=O)N3CCOCC3)cc2)cc1	-4	-33*	34*	-14	1
OCC(O)COc1ccc(Cl)cc1 (configuration not stated)	nt	nt	nt	nt	5
CCC(C(=O)NC(=O)NC(C)=O)c1ccccc1 (configuration not stated)	nt	nt	nt	nt	-3
CCCCn1c(=O)[nH]c2nc3cc(N)ccc3nc2c1=O	-5	13	207*	-12	12
CCOC(=O)c1nnc2cc(-c3ccccc3)nn2c1C	-5	-2	5	-74*	8
SMILES	D1 potentiator	D1 antagonist	D1 agonist	D3 antag	DRD3 agonist
COc1ccc(OCC(O)Cn2c(NCCO)nc3c2c(=O)n(C)c(=O)n3C)cc1 (configuration not stated)	-1	-8	0	nt	-10
O=C(C1=C[C@H](c2csc3ccccc23)C[C@H](OCc2ccc(CO)cc2)O1)N1CCN(Cc2ccc3c(c2)OCO3)CC1	4	-34*	0	-20	-27
Cn1ncc(Cl)c1C(=O)Nc1ccc2c(c1)CCC2	3	-5	2	1	-10
Cc1ccc(NC(=S)N(CCN(C)C)Cc2cccs2)cc1	-8	-36*	4	1	-8
S=c1[nH]ncn1/N=C/c1ccc(Br)cc1	3	12	0	-109*	-10
CCOc1ccc(NC(=O)c2ccc(NC(=O)N3CCSc4ncccc43)cc2)cc1	-1	-26	-1	nt	1
COc1ccccc1NC(=O)COC(=O)c1ccc(N2CCCC2=O)cc1	0	-31*	4	-12	1
Cc1ccc(NC(=O)C2CCN(C(=O)c3cnn(-c4ccccc4)c3-n3cccc3)CC2)cc1	-4	19	2	nt	8
CCOc1ccc(NS(=O)(=O)c2ccc(NC(=S)NC(=O)C(C)C)cc2)cc1	-4	10	32*	-21	-5
CSc1cccc(NC(=S)N(CCCN2CCC(C)CC2)Cc2cccs2)c1	-12	-13	10	-76*	-16
Cc1ccc(C)c(N2CCN(C(=O)Cn3c(C)c4cnn(-c5ccccc5)c(=O)c4c3C)CC2)c1	-3	-24	21	nt	8
Cc1ccccc1CS(=O)(=O)CCC(=O)NCCCN1CCOCC1	0	-44*	0	-8	0
CCn1c(CCNC(=O)c2ccco2)nc2ccccc21	-9	0	1	-16	0
Cc1[nH]c2ccccc2c1C(=O)C(=O)N(C)C1CCCCC1	-4	-53*	5	-20	0
CNc1cc([N+](=O)[O-])ccc1N/C=C/C(=O)c1ccc2c(c1)OCO2	1	6	3	-50*	-23
CCOc1ccc(CSC(=N)N)cc1	-3	21	25	-2	-8
COc1ccc(NC(=O)CSc2nc(-c3ccco3)cc(C(F)(F)F)n2)cc1OC	-2	-30*	12	nt	11
CCOc1ccc(NC(=O)Cn2c(=O)n(-c3cccc(OC)c3)c(=O)c3c4c(sc32)CCCC4)cc1	2	-9	2	nt	1
CC(=O)c1c(C)[nH]c(C(=O)NCCN2CCC(C)CC2)c1C	-1	-9	2	-51*	-19
COc1ccc(CN2CCN(C(=O)CCC(=O)Nc3nnc(CC(C)C)s3)CC2)cc1F	-3	-20	36*	-10	1
COc1ccc2cc1Oc1ccc(cc1)C[C@H]1c3c(cc(OC)c4c3Oc3c(ccc5c3[C@H](C2)N(C)CC5)O4)CCN1C	nt	nt	nt	11	-6
CCN1CCN(C(=O)c2ccc3c(c2)N(Cc2ccc(Cl)cc2)C(=O)c2ccccc2S3=O)CC1 (configuration not stated)	4	12	2	nt	-20
CC1Cn2cc(C(=O)Nc3cccc(C(F)(F)F)c3)c(=O)c3c(Cl)ccc(c32)O1 (configuration not stated)	-2	4	-1	nt	-16
OC(CN1CCN(Cc2ccccc2)CC1)c1ccccc1 (configuration not stated)	-4	2	2	-22	-2
Cc1ccccc1NC(=O)c1oc2c(c1C)-c1nn(Cc3cccc(Cl)c3)cc1CC2	-3	12	0	nt	-3
COC(=O)CCC(=O)N1CCC(CCC(=O)NCc2ccc(F)cc2)CC1	-3	6	4	-5	0
C/C=C/c1ccc(OCCN2CCc3ccccc3C2)c(OC)c1	-14	-24	-1	-76*	-20
CC(=O)Oc1ccc(C(=O)Cc2ccc3ccccc3n2)c(O)c1C	-2	0	32*	-6	0
